TCR CD3 inh: human TCR-CD3 binding inhibition | TAMRA-labeled TCR probe fluorescence, biochemical | inhibition, % at 9.4 µM | 360,000 tested, 0.37% active;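 further: recombinant mutant TCR 2C K166C tagged with TAMRA read by polarization; 0% = receptor in buffer alone and 100% = receptor with positive control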
PME-1 primary: PME-1 (human) inhibition. Q9Y570. recombinant PME-1, FP-Rh probe fluorescence polarization. inhibition, % at 5.9 µM. 320,000 tested, 0.53% active;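 active means inhibition above the campaign mean of all compounds plus 3 SD, cut at about 26% in these data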;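 further: competitive labeling of PME-1 active site by serine hydrolase directed probe; 0% = PME-1 with DMSO and 100% = wells lacking PME-1 enzyme; inhibitors block probe labeling so polarization falls and inhibition rises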
Target sequence (Q9Y570 whole entry, looked up): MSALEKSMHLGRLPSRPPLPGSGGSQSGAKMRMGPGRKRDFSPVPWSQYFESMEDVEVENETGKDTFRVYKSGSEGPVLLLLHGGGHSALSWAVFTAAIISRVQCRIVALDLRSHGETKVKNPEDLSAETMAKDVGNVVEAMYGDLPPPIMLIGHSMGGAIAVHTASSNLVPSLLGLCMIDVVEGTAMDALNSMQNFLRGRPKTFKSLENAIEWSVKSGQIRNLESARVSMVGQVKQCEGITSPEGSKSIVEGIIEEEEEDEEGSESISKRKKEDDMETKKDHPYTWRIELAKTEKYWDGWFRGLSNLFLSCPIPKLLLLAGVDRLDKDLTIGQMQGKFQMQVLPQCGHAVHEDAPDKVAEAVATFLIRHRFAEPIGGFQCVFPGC
PRMT1 inh: PRMT1 (human) inhibition, primary screen. Q99873. recombinant PRMT1, activity-based probe fluorescence polarization. inhibition, % at 2.79 µM. 370,000 tested, 1.3% active. AID 652257;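 active means inhibition above about 21% made by adding two undisclosed values, limit read from the data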
Fam108B counter: Fam108B inhibition, counter-screen for RBBP9 inhibitors; recombinant Fam108B, FP-Rh probe fluorescence polarization; inhibition, % at 9.51 µM; 300,000 tested, 0.33% active; AID 1947;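 active means inhibition above the screen mean inhibition plus 3 SD, computed separately per campaign, cut at about 18% in these data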;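 further: inhibitors lower polarization as less probe binds the enzyme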
PAD4 inh: blocks human protein arginine deiminase 4 | Q9UM07 | recombinant PAD4, RCA probe fluorescence polarization | inhibition, % at 6.36 µM | 330,000 tested, 0.41% active;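 active means percent inhibition above a cutoff equal to the mean of all tested compounds plus 3 SD, cut at about 15% in these data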;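 further: 0% = PAD4 with RCA probe and DMSO and 100% = probe without PAD4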
SIAE inh: blocks human sialic acid acetylesterase; 370,000 tested, 0.69% active; SIAE FP-Rh probe binding, fluorescence polarization; inhibition, % at 9.66 µM; Q9HAT2; AID 1053197;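 active means inhibition above a cutoff: mean of compounds within the control limits plus 3 SD of those, cut at about 17% in these data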;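 further: 0% = plate median of compound wells and 100% = probe without SIAE protein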
BSA probe FL: interferes with TAMRA-BSA probe, flagging TCR-CD3 hits; shares compounds with TCR CD3 inh; TAMRA-labeled BSA probe fluorescence counterscreen; inhibition, % at 9.4 µM; 1,200 tested, 10% active; in the data active means inhibition above about 23%;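 further: 0% = buffer low control and 100% = reference high control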
TCR-CD3 inh conf: confirmation of human TCR-CD3 interaction inhibitors; shares compounds with TCR CD3 inh; TAMRA-labeled TCR probe fluorescence binding assay; inhibition, % at 9.4 µM; 1,200 tested, 48% active
The depositor's hits bear a star; · = no result given; ! = repeats disagree. Compounds with a hit are over-represented: about 2.6% of the library has one in this group of screens. Unless noted, no stated cut-off is given here; in the data, active means inhibition above about 19%; inactive means the rest.

SMILES	TCR CD3 inh	PME-1 primary	PRMT1 inh	Fam108B counter	PAD4 inh	SIAE inh	BSA probe FL	TCR-CD3 inh conf
Cc1nn(-c2ccccc2)c(Cl)c1C(=O)NCC(C)c1ccccc1 (stereo not given)	130*	-6	-2	-2	2	7	-3	0
O=C(NC1CCCCN(Cc2ccc(Cl)cc2)C1=O)c1cc(-c2ccccc2)no1 (stereo not given)	·	·	-8	·	·	-2	·	·
COc1cccc(C2c3c(ncn(-c4ccccc4)c3=N)Oc3ccc4ccccc4c32)c1 (stereo not given)	·	·	-8	·	·	-93	·	·
CCOC(=O)[C@]12CCCC3=C1N(CCC3)C(=O)[C@@H](CC(=O)NCc1ccccc1)C2	·	·	-3	·	·	-3	·	·
Cc1cc(=O)n2[nH]c(-c3ccsc3-n3c(C)ccc3C)cc2n1	16	-3	15	7	-4	-5	·	·
COc1cc([N+](=O)[O-])cc(/C=N/NC(=O)c2cc(C)nc3ccccc23)c1O	24*	2	10	6	-2	-4	-6	23*
CN(C)c1ccc(O)c2c1CC1CC3[C@@H](N(C)C)C(=O)C(C(N)=O)=C(O)[C@]3(O)C(=O)C1=C2O (stereo not given in full)	46*	-6	31*	15	3	25*	-7	27*
O=C(NCc1ccc(C(F)(F)F)cc1)O[C@H]1CC[C@@]23CCCN2C(=O)CCC[C@H]3C1	·	·	-2	·	·	-5	·	·
NN1C(=O)/C(=C\c2ccco2)SC1=S	20*	0	43*	5	6	11	0	6
COC(=O)C1CCN(C(=O)C2CC(=O)N(c3ccc(OC)cc3)C2c2ccc(OC)cc2)CC1 (stereo not given)	·	·	-2	·	·	3	·	·
Oc1ccc(-c2csc(Nc3ncccn3)n2)cc1O	32*	·	9	·	·	-2	-19	17
CN=c1c([N+](=O)[O-])nn(-c2ccc3c(c2)OCCO3)n1O	64*	-4	0	1	-4	9	0	2
Nc1nonc1C(=O)N/N=C/c1cc(Br)ccc1O	23*	-6	4	0	-4	-2	-8	20*
COC(=O)[C@]12C[C@H](CC(=O)NCCc3ccccc3OC)C(=O)N(Cc3cccc4ccccc34)C1=C[C@H](C(C)C)O[C@@H]2C1CC1	·	·	-4	·	·	-7	·	·
O=C(COC(=O)c1cc(-c2cccs2)nn1-c1ccccc1)Nc1cccc([N+](=O)[O-])c1	26*	7	-2	-4	1	-3	3	1
CCN(CC)c1ccc2nc3c4ccccc4c(=O)cc-3oc2c1	-27	·	5	·	·	-131	·	·
CCC(C)Sc1cccc(-c2nc3cc(C)ccn3c2NC2CCCCC2)c1 (stereo not given)	25*!	·	0	·	-15	4	-5	-1
O=C(CCc1ccc(S(=O)(=O)N2CCOCC2)cc1)Nc1cc(Cl)ccc1N1CCOCC1	21*	7	-4	3	-6	7	6	3
Cc1ccc(NC(=S)NNC(=O)c2ccccc2O)c(C)c1	41*	-2	3	1	0	6	-10	32*
COC(=O)[C@]12C[C@H](CC(=O)NCc3ccccc3)C(=O)N(Cc3ccc(Cl)cc3Cl)C1=C[C@H](C(C)(C)C)O[C@@H]2C	·	·	4	·	·	-1	·	·
O=C(CCc1c[nH]c2ccccc12)Nc1ccc(Nc2cccnc2)cc1	-4	·	-2	·	·	11	·	·
COc1ccc(C2OC3=C(Nc4cc(C)c(C)cc4N3)C2=O)cc1 (stereo not given)	-1	3	-5	0	-1	-2	·	·
O=c1cc(O)n(-c2ccccc2F)c(=S)[nH]1	-25	-6	6	-2	0	-27	·	·
O=c1cc(-c2ccc(O)c(O)c2)oc2c1ccc1ccccc12	40*	21	14	·	1	-3	-5	75*
CCOC(=O)[C@]12CCCCC/C=C\1N(CCc1ccc(Cl)cc1)C(=O)[C@H]2CC(=O)NCCCN1CCCC1=O	·	·	0	·	·	-1	·	·
SMILES	TCR CD3 inh	PME-1 primary	PRMT1 inh	Fam108B counter	PAD4 inh	SIAE inh	BSA probe FL	TCR-CD3 inh conf
COc1ccc(C(=O)NCC(c2ccc3c(c2)OCO3)N2CCN(c3ccc(OC)cc3)CC2)cc1 (stereo not given)	24*	-7	6	-1	7	10	6	5
CCCCCC(=O)NC(=S)NC1C2CC3CC(C2)CC1C3 (stereo not given)	35*	-2	0	-2	1	-3	2	29*
O=c1cc(-c2ccc(O)cc2)oc2cc(O)c(C3OC(CO)C(O)C(O)C3O)c(O)c12 (stereo not given)	28*	11	-1	0	4	8	-5	20*
O=C(N/N=C/C(Br)=C\c1ccccc1)c1ccco1	170*	2	1	-1	4	-2	0	4
Cc1ccc(-n2c(CCC(=O)O)ccc2-c2cccs2)cc1	-5	-2	12	-1	-6	0	·	·
COc1ccc(NC(=O)CN(C)C(=O)/C=C/c2cn(-c3ccccc3)nc2-c2ccc(C)cc2)cc1	32*	-57	-3	-41	-12	-72	2	6
Cc1cccc(C(=O)NNC(=O)c2c(-c3ccccc3Cl)noc2C)c1O	29*	-6	4	0	2	1	-1	16
Cc1ccccc1NC(=O)NNC(=O)c1ccc2ccccc2c1O	43*	3	-1	6	-2	15	-8	33*
COC(=O)C(N)Cc1ccc(O)cc1 (stereo not given)	1	-5	-1	0	-1	6	·	·
C=CCN1[C@@H](C)COc2cccc(F)c2S1(=O)=O	·	·	2	·	·	0	·	·
COC(=O)C1CCCN(C(=O)C2CCN(S(=O)(=O)c3ccccc3[N+](=O)[O-])CC2)C1 (stereo not given)	·	·	0	·	·	-7	·	·
Cc1ccc(S(=O)(=O)N2CCC(=O)N(C(CO)C(C)C)CC2)cc1 (stereo not given)	103*	-3	2	4	1	-4	-3	-3
Cc1ccc2[nH]c(C(=O)N/N=C/c3ccccc3O)c(C)c2c1	20*	11	2	8	-5	9	-6	19
Cc1ccc(CN[C@@H]2CC[C@@]34CCCN3C(=O)CCC[C@H]4C2)o1	·	·	0	·	·	-2	·	·
Cc1cccn2c(=O)c3cc(C(N)=S)c(=N)n(CCCN4CCOCC4)c3nc12	22*	8	1	0	5	2	-6	9
O=C(O)CCCCCn1c(SCC(=O)c2ccc(O)c(O)c2)nc2ccsc2c1=O	25*	-11	24*	-6	-3	13	-6	25*

Bioassay records deposited in PubChem BioAssay by The Scripps Research Institute Molecular Screening Center.
